# Source: PubChem BioAssay (NCI)
# Several values for one entry are separate records, joined by “and”; a condition that tells them apart may be missing. Identical values can stand only once. This is part of a sample that, as a whole, favours compounds with a hit. Of some 83,000 tested, about 20% had one in any assay.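 Note: values are percent growth. 100 is the growth of untreated cells, values between 100 and 0 indicate rising inhibition; between -100 and 0 indicates cell death.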 Activity calls are given as the source filed them. Rule for the calls: active = growth percent below 10; inactive = the rest.
# Assays:
# Test in all cases: NCI-60 one-dose screen, 48 h (100 = growth as untreated, 0 = no growth, -100 = all killed)
# Settings in all cases: 10 µM unless noted
# HCT-15 colon = tested on: HCT-15 colon
# HT29 colon = tested on: HT29 colon
# SNB-75 CNS = tested on: SNB-75 CNS
# SNB-19 CNS = tested on: SNB-19 CNS
# U251 CNS = tested on: U251 CNS
# PC-3 prostate = tested on: PC-3 prostate
# SK-MEL-5 melanoma = tested on: SK-MEL-5 melanoma
# UACC-62 melanoma = tested on: UACC-62 melanoma
# LOX IMVI melanoma = tested on: LOX IMVI melanoma
# SK-MEL-28 melanoma = tested on: SK-MEL-28 melanoma
# SK-MEL-2 melanoma = tested on: SK-MEL-2 melanoma
# EKVX NSCLC = tested on: EKVX NSCLC
# SN12C renal = tested on: SN12C renal
# UO-31 renal = tested on: UO-31 renal
# TK-10 renal = tested on: TK-10 renal
# CAKI-1 renal = tested on: CAKI-1 renal
# A498 renal = tested on: A498 renal
# CCRF-CEM leukemia = tested on: CCRF-CEM leukemia
# MOLT-4 leukemia = tested on: MOLT-4 leukemia
# ACHN renal = tested on: ACHN renal
Structure (SMILES),growth (HCT-15 colon),growth (HT29 colon),growth (SNB-75 CNS),growth (SNB-19 CNS),growth (U251 CNS),growth (PC-3 prostate),growth (SK-MEL-5 melanoma),growth (UACC-62 melanoma),growth (LOX IMVI melanoma),growth (SK-MEL-28 melanoma),growth (SK-MEL-2 melanoma),growth (EKVX NSCLC),growth (SN12C renal),growth (UO-31 renal),growth (TK-10 renal),growth (CAKI-1 renal),growth (A498 renal),growth (CCRF-CEM leukemia),growth (MOLT-4 leukemia),growth (ACHN renal)
O=C(O)c1ccc2c3ccc(C(=O)O)c4c(C(=O)O)ccc(c5ccc(C(=O)O)c1c25)c43,108% (inactive),111% (inactive),85.4% (inactive),96.8% (inactive),106% (inactive),101% (inactive),102% (inactive),90.9% (inactive),92.7% (inactive),112% (inactive),91.3% (inactive),101% (inactive),101% (inactive),85.8% (inactive),117% (inactive),80% (inactive),108% (inactive),111% (inactive),106% (inactive),–
COC(=O)c1nc(N)nc(C(=O)OC)c1C(=O)c1ccc(F)cc1,103% (inactive),115% (inactive),99.1% (inactive),103% (inactive),102% (inactive),104% (inactive),103% (inactive),105% (inactive),98.6% (inactive),115% (inactive),105% (inactive),104% (inactive),103% (inactive),92.4% (inactive),–,96.1% (inactive),120% (inactive),106% (inactive),156% (inactive),116% (inactive)
CC(=O)Oc1ccc(C(c2ccc(OC(C)=O)cc2)c2ccccn2)cc1,84.3% (inactive) and 76.4% (inactive),91.8% (inactive) and 87.1% (inactive),56.7% (inactive) and 80.9% (inactive),104% (inactive) and 98.8% (inactive),96% (inactive) and 96.2% (inactive),73.6% (inactive) and 68.9% (inactive),-7.6% (active),96.5% (inactive) and 89.4% (inactive),90.3% (inactive) and 77.5% (inactive),107% (inactive),107% (inactive) and 94.3% (inactive),82.5% (inactive) and 87.8% (inactive),29.3% (inactive) and 30.9% (inactive),74.3% (inactive) and 89.2% (inactive),–,100% (inactive) and 117% (inactive),91.1% (inactive),98.8% (inactive) and 90.9% (inactive),93.3% (inactive) and 103% (inactive),82.5% (inactive) and 81.1% (inactive)
Oc1cccnc1CN1CCOCC1,105% (inactive) and 104% (inactive),97.7% (inactive) and 106% (inactive),88.9% (inactive) and 81.5% (inactive),101% (inactive) and 98.9% (inactive),104% (inactive) and 102% (inactive),93.9% (inactive) and 96.3% (inactive),106% (inactive) and 98.4% (inactive),101% (inactive) and 94.5% (inactive),93.1% (inactive),107% (inactive) and 105% (inactive),97.5% (inactive) and 132% (inactive),105% (inactive) and 91.9% (inactive),104% (inactive) and 95.6% (inactive),78.4% (inactive) and 88.4% (inactive),–,105% (inactive) and 89.2% (inactive),112% (inactive),103% (inactive) and 88.7% (inactive),99.1% (inactive) and 107% (inactive),106% (inactive) and 97.3% (inactive)
COC(=O)c1cc(C(=O)OC)cc([N+](=O)[O-])c1,105% (inactive),111% (inactive),72.5% (inactive),118% (inactive),94.4% (inactive),98.7% (inactive),109% (inactive),102% (inactive),104% (inactive),108% (inactive),109% (inactive),105% (inactive),111% (inactive),83.6% (inactive),–,–,93.8% (inactive),102% (inactive),71% (inactive),106% (inactive)
COc1ccc(CCNC(=S)NN)cc1OC,123% (inactive),104% (inactive),106% (inactive),127% (inactive),105% (inactive),101% (inactive),103% (inactive),115% (inactive),103% (inactive),114% (inactive),118% (inactive),103% (inactive),117% (inactive),90.2% (inactive),120% (inactive),108% (inactive),106% (inactive),92.5% (inactive),108% (inactive),–
O=C(OCc1ccccc1)c1ccccc1,114% (inactive) and 103% (inactive),114% (inactive) and 87.8% (inactive),98.7% (inactive),101% (inactive) and 92.1% (inactive),99.8% (inactive) and 105% (inactive),107% (inactive) and 85.4% (inactive),104% (inactive) and 101% (inactive),92.6% (inactive) and 102% (inactive),96.2% (inactive),106% (inactive) and 120% (inactive),126% (inactive) and 87.8% (inactive),101% (inactive) and 104% (inactive),93.2% (inactive) and 117% (inactive),107% (inactive) and 64.8% (inactive),105% (inactive) and 102% (inactive),–,88.6% (inactive) and 81.3% (inactive),104% (inactive),102% (inactive) and 83.3% (inactive),111% (inactive) and 98.1% (inactive)
Nc1ccc2ccc(NS(=O)(=O)N3CCCCC3)cc2c1,18.6% (inactive),4.34% (active),30.1% (inactive),40.3% (inactive),23.3% (inactive),43.6% (inactive),25.3% (inactive),16.7% (inactive),46.6% (inactive),55.8% (inactive),85.4% (inactive),61.7% (inactive),43.2% (inactive),64.8% (inactive),47.1% (inactive),–,29.3% (inactive),18.3% (inactive),18% (inactive),56.7% (inactive)
CN(C=O)c1ccccc1,95.1% (inactive),99.9% (inactive),80.6% (inactive),102% (inactive),93.5% (inactive),88.4% (inactive),94.5% (inactive),88.7% (inactive),89.5% (inactive),109% (inactive),103% (inactive),86.6% (inactive),93.3% (inactive),65.5% (inactive),121% (inactive),–,98% (inactive),95.7% (inactive),97.5% (inactive),92% (inactive)
COc1cc(C2c3cc4c(cc3C(OC(=O)C[n+]3ccccc3)C3COC(=O)C23)OCO4)cc(OC)c1OC (stereo unspecified),4.19% (active),4.68% (active),48.3% (inactive),27.5% (inactive),2.86% (active),35% (inactive),-32.5% (active),15.9% (inactive),12.7% (inactive),61.6% (inactive),33.5% (inactive),42.5% (inactive),12.4% (inactive),39.4% (inactive),–,18.1% (inactive),-19.9% (active),12.9% (inactive),15.5% (inactive),20.9% (inactive)
COc1ccc(CCn2cnn3c(=O)c4ccccc4nc3c2=O)cc1OC,104% (inactive) and 109% (inactive),106% (inactive) and 104% (inactive),103% (inactive) and 135% (inactive),104% (inactive) and 96.6% (inactive),101% (inactive) and 104% (inactive),102% (inactive) and 98.7% (inactive),101% (inactive) and 97% (inactive),111% (inactive) and 102% (inactive),98% (inactive),109% (inactive) and 125% (inactive),107% (inactive) and 118% (inactive),106% (inactive),107% (inactive) and 101% (inactive),93.3% (inactive) and 91.9% (inactive),114% (inactive) and 106% (inactive),–,90.6% (inactive) and 129% (inactive),97.6% (inactive),102% (inactive) and 112% (inactive),101% (inactive) and 109% (inactive)
COc1cc([C@@H]2c3cc4c(cc3[C@H](O)[C@H]3COC(=O)[C@@H]23)OCO4)cc(OC)c1OC,29.2% (inactive) and 10.5% (inactive),2.22% (active) and -8.13% (active),19.4% (inactive) and 12.9% (inactive),27.3% (inactive) and 12.9% (inactive),16.4% (inactive) and 26.2% (inactive),26.9% (inactive) and 6.21% (active),-27.1% (active) and -44% (active),19.9% (inactive) and 68.1% (inactive),23.3% (inactive) and 15.6% (inactive),28.4% (inactive) and -24% (active),-23.7% (active),28.6% (inactive) and 35.4% (inactive),20.6% (inactive) and 33% (inactive),23.3% (inactive) and 36.9% (inactive),–,22.9% (inactive) and 8.72% (active),-5.77% (active) and -29.6% (active),17.4% (inactive) and 0.767% (active),13.5% (inactive) and 4.58% (active),25.2% (inactive) and 31.8% (inactive)
Cc1ccc2cccc([N+](=O)[O-])c2n1,105% (inactive) and 96.9% (inactive),99% (inactive) and 96% (inactive),106% (inactive) and 79.5% (inactive),109% (inactive) and 99% (inactive),105% (inactive) and 103% (inactive),99.7% (inactive) and 102% (inactive),99.1% (inactive) and 105% (inactive),102% (inactive),100% (inactive) and 94.8% (inactive),109% (inactive) and 111% (inactive),104% (inactive) and 111% (inactive),114% (inactive),98.8% (inactive) and 100% (inactive),88.3% (inactive) and 73.6% (inactive),109% (inactive) and 111% (inactive),–,117% (inactive) and 109% (inactive),108% (inactive) and 95.3% (inactive),88.5% (inactive) and 89.3% (inactive),105% (inactive) and 96.9% (inactive)
